# Source: PubChem
# Tau fibril ThT: blocks human tau fibril formation measured by thioflavin T. Potency, µM (titrated, usually from 57.4 µM), for the others: at the highest dose activity, negative = inhibition, hits mostly inhibitors. P10636. hit rate 2.1% among 270,000. recombinant tau K18 P301L, heparin-induced fibrillization, ThT fluorescence. AID 1460; note: nearly all actives have a fitted effect of over 55% in size
# Target sequence (P10636 561-689 P618L limits assumed): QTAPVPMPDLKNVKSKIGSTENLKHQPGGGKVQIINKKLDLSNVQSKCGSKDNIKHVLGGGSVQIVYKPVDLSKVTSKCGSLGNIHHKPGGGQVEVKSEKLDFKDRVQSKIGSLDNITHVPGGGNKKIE
#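 Aggregation was driven by heparin (20 uM final) acting on recombinant tau […] bearing P301L in 100 mM sodium acetate pH 7; fibrils were detected with Thioflavin T.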
# Tau FP inhib: inhibitors of human tau fibril formation. K18 P301L tau heparin fibrillization, Alexa594 FP, 6 h. P10636. hit rate 0.39% among 280,000. Potency, µM (series often up to 57.7 µM), without a hit: at the highest dose activity, negative = inhibition, actives largely listed as inhibitors; note: nearly all actives have a fitted effect of over 55% in size
#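 K18 P301L tau (15 uM unlabeled/0.24 uM Alexa 594-labeled, final) + compound + heparin 20 uM final; 100 mM NaOAc pH 7; 6 hr 37 C; ThT 30 uM final added, 1 hr RT; FP ex 555/em 632 nm.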
# TRb-SRC2 inh: inhibitors of human thyroid hormone receptor beta-SRC2 interaction. hit rate 0.065% among 280,000. Potency, µM (highest dose often 106 µM), without a hit: at the top dose activity change, negative = inhibition, actives largely listed as inhibitors. TRbeta-SRC2 peptide binding, fluorescence polarization; receptor liganded with 1 µM T3;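 note: plate controls were bound peptide for no effect and peptide without receptor for full effect; nearly all actives have a fitted effect of over 50% in size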
# Target sequence (P10828 whole entry, looked up): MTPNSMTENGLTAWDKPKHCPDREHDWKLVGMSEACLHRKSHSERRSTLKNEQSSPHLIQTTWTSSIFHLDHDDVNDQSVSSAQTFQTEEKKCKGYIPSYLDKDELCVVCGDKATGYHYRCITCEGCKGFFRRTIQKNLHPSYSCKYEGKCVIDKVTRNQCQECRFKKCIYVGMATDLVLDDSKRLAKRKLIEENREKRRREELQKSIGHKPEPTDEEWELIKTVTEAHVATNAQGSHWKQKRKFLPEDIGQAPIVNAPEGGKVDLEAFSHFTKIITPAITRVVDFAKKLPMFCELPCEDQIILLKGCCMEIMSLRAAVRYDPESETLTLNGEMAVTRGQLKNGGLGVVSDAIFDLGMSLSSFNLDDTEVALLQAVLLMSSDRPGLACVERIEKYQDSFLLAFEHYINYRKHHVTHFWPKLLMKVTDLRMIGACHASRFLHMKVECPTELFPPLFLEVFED
#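 Fluorescence polarization of 20 nM Texas Red SRC2 peptide (20-aa NR interaction domain) bound to 0.6 uM human TRb ligand-binding domain, with 1 uM T3, after 5 hr at ambient temperature; inhibition seen as decreased polarization.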
# Tau fluor counter: counter-screen for tau fibril formation inhibitors | tau K18 P301L (four-repeat tau fragment) Alexa594 fluorescence, heparin fibrillization | Potency, µM (highest dose often 57.7 µM), for the others: top-dose activity change, negative = decrease | hit rate 0.93% among 280,000 | AID 1463; note: nearly all actives have a fitted effect of over 55% in size
#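 Human K18 P301L tau (15 uM unlabeled plus 0.24 uM Alexa 594-labeled, final) in 100 mM sodium acetate pH 7 was mixed with compound and 20 uM heparin and incubated 6 hr at 37 C.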
# TexasRed fluor: Texas Red fluorescence interference in TRb-SRC2 counter-screen; TRb/SRC2 Texas Red total fluorescence interference; Potency, µM (top dose mostly 106 µM), for inactives: at the highest dose fluorescence change, negative = quenching; hit rate 0.29% among 280,000; AID 1479; active = well fitted curve in either direction with a large enough effect; inconclusive = small, poorly fitted or top-dose-only effect
#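 Human TRβ ligand-binding domain (0.6 uM) and Texas Red SRC2 peptide (20 nM) in Tris buffer with 1 uM T3 and 5% DMSO were incubated with pinned compound for 5 hr at ambient temperature. Total fluorescence was computed as S + 2P (555/632 nm).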
# * = called active by the depositor; ? = inconclusive; . = no result shown; ! = not confirmed by another sample; [ ] = another dose, or the depositor's remark. Hits are enriched below; roughly 3% of the tested compounds scored in any of these assays. Unless noted, calls come from the whole dose curve; as a rule, active = well fitted curve in the direction sought with a large enough effect; inconclusive = small, poorly fitted or top-dose-only effect, or another doubt; inactive = no such curve, though single readings can be large; an effect the other way counts as inactive or inconclusive. Unless noted, % is set by controls: 0 for no effect and ±100 for the full control effect; potency is the fitted concentration of half-maximal effect.
SMILES,Tau fibril ThT,Tau FP inhib,TRb-SRC2 inh,Tau fluor counter,TexasRed fluor
CC(=O)Nc1ccc2nc(NC(=O)c3ccc([N+](=O)[O-])s3)sc2c1,1.12µM*,-6.0%,2.0%,?,?
COc1cc2c(C#N)c(N3CCN(C)CC3)nc(N)c2c(N)n1,-8.1%,9.0%,-8.2%,-4.3%,-7.7%
CN(c1ccc(OCC(=O)OCC(=O)Nc2ccccc2)cc1)S(=O)(=O)c1cccs1,1.0%,?,-27.0%[53 µM],-11.1%,5.01µM*[quencher]
CCCCCCCCCCCCOCC1CO1 (stereo unspecified),.,.,7.6%,.,-1.4%
CCN1/C(=C\C=C2\C(=O)N(C)C(=S)N2C)Sc2ccccc21,2µM*,-14.2%,?,0.7%,21.5%
CCn1c(C(=O)N2CCC(C(=O)NCCCOC)CC2)cc2sccc21,8.8%,7.1%,1.8%,3.9%,-0.8%
COc1cccc([C@@H]2Oc3ccc(Br)cc3C[C@H]2OC(=O)N[C@H](C)C2CCCCC2)c1,-5.5%,-3.2%,-1.4%,-4.0%,-2.9%
Cc1ccc2sc(NNC(=O)c3cc(=O)c4ccccc4o3)nc2c1C,3.98µM*,-14.3%,11.2%,?,-15.6%
Nc1ccc(N2CCOCC2)c2nonc12,14.1µM*,?,?,?,-7.0%
COc1cc(NC(=O)COC(=O)CNC(=O)c2ccc(C)cc2)c(C)cc1[N+](=O)[O-],3.5%,5.9%,-25.2%[53 µM],-1.9%,10µM*[quencher]
Cc1ccc(C(=O)Nc2nc3ccccc3c(=O)s2)cc1,-17.4%,-4.6%,-3.8%,-0.5%,-2.7%
CSc1ncc(C(=O)Nc2ccc(C)c(Cl)c2)c(-c2ccccc2)n1,-1.1%,-13.9%,-2.6%,-17.5%,?
CCc1cc2c(nc1CC)CCN(CC/C(C)=N/O[C@@H](C)CN1CCCc3nc(C)c(C)cc31)C2,?,-5.0%[11.6 µM],-4.5%[11.2 µM],-29.6%[11.6 µM],-2.2%[11.2 µM]
O=C(Nc1ccc(Cl)c(-c2nc3ccccc3[nH]2)c1)c1ccc2c(c1)OCO2,?,17.8µM*,0.5%,?,-5.4%
CN(C)C=Nc1ccccc1C1C=NNC1=O (stereo unspecified),11.2µM*,-6.6%,-7.3%,-28.6%,-1.0%
Cc1ccc(N=Nc2c(O)ccc3n[nH]nc23)cc1,3.55µM*,7.5%,5.2%,?,-2.7%
O=C1c2cccc3cccc(c23)C(=O)N1/N=C/c1ccc(O)cc1O,-9.3%,-8.9%,10.3%,-19.6%,-4.3%
COc1ccc(/C=C2\CCCC(C(=O)C(F)(F)F)=C2O)cc1OC,15.8µM*,?,-13.4%,-16.7%,-2.4%
Cc1ccc(OCCSc2nc3ccccc3n2CCC(=O)O)cc1C,-8.5%,5.7%,-4.3%,-3.5%,-2.1%
O=P(O)(O)O[C@@H]1[C@H](O)[C@H](O)[C@@H](OP(=O)(O)O)[C@H](OP(=O)(O)O)[C@H]1O,-11.0%,-0.9%,6.2%,-11.5%,4.0%
Oc1c(C=Nc2cccnc2)sc2ccccc12,12.6µM*,10.6%,8.8%,-12.3%,6.5%
O=C(CCn1nc(-c2ccc(Cl)cc2)c2ccccc2c1=O)Nc1ccc(OC(F)(F)F)cc1,-1.2%,-17.8%,-25.1%[53 µM],-23.9%,-86.9%[53 µM]
COCCN=c1scc(-c2ccco2)n1/N=C/c1ccc(O)c(O)c1O,12.6µM*,25.1µM*,-0.5%,?,-18.8%
COC(=O)c1c(-c2cccs2)csc1NC(=O)c1cc(OC)cc(OC)c1,?,?,1.6%,-28.5%,2.6%
CCOC(=O)C1=C(C)N(c2ccccc2)C(=O)/C1=C\c1ccc(O)c(OC)c1,.,35.5µM*,7.6%,25.1µM*[quencher],-4.2%
SMILES,Tau fibril ThT,Tau FP inhib,TRb-SRC2 inh,Tau fluor counter,TexasRed fluor
O=C(Nc1ccccc1)Nc1ccc2snnc2c1,?,?,13.7%,?,-2.8%
O=[N+]([O-])c1ccc(N2CCOCC2)nc1,-13.5%,3.4%,12.1%,4.0%,-0.5%
CC(C)=CCC/C(C)=C\CO,.,.,6.2%[201 µM],.,0.7%[201 µM]
O=C(Nc1ccc(N2CCN(C(=O)c3ccccc3)CC2)cc1)c1ccc([N+](=O)[O-])o1,4.47µM*,4.2%,1.0%,?,0.4%
CCOC(=O)c1c(/N=C/c2cc(OC)cc([N+](=O)[O-])c2O)sc(C)c1C,8.91µM*,?,6.1%,?,-6.9%
N#CC1=C2SCN(Cc3ccco3)CN2C(=O)CC1c1c(F)cccc1Cl (stereo unspecified),7.08µM*,?,1.9%,-29.0%,0.1%
CCCCN(CC)CCNC(=O)CN1C(=O)COc2ccc(S(=O)(=O)N3CCOCC3)cc21,2.1%,-3.0%,-1.2%,-4.0%,-3.0%
COC(=O)C/C=C1\c2ccccc2C(OC)C1C (stereo unspecified),-6.5%[11.5 µM],-3.6%[11.6 µM],1.3%[11.2 µM],-10.7%[11.6 µM],0.1%[11.2 µM]
COc1ccc(NC(=O)c2sc3nc(C)c(C(=O)Nc4ccc(C)cc4C)c(-c4sccc4C)c3c2N)cc1,-7.0%,0.9%,0.4%,-18.7%,-3.2%
Cc1cc(/C=C2\NC(=S)N(C)C2=O)ccc1N1CCCC1,?,?,-6.6%,-27.9%,-2.5%
CCOC(=O)CSc1nnc(CNc2cccc(Cl)c2)n1-c1ccccc1,-3.4%,-0.5%,-3.6%,-6.7%,-3.0%
CC(C)(C)OC(=O)C1=NOC2(C=CC(=O)C=C2)C1,12.6µM*,?,7.5%,-11.0%,-2.5%
COC(=O)/C(=C\C(=O)c1ccc([N+](=O)[O-])cc1)Nc1ccc(OC)cc1,3.16µM*,?,2.1%,?,-1.3%
O=C1CC(SC(=Nc2ccccc2)Nc2ccccc2)C(=O)N1c1ccc(Cl)c(Cl)c1 (stereo unspecified),11.0%,7.94µM*,-2.7%,?,0.0%
COc1ccc(/C=N/NC(=O)c2cccc([N+](=O)[O-])c2)cc1OC(=O)c1ccccc1,-20.8%,-5.0%,-13.1%,11.2µM*[quencher],0.3%
CN(C)c1ccc(C(=N)c2ccc(N(C)C)cc2)cc1,.,.,-2.0%,.,-1.1%
O=[N+]([O-])c1ccc(NC(=S)NCCc2ccc(Cl)cc2)cc1,?,12.6µM*,-5.5%,7.94µM*[quencher],-2.6%
Cc1cccc[n+]1C1C(c2ccccc2)C(C#N)=C(C(=C=[N-])C#N)NC1(O)C1CC1 (stereo unspecified),17.8µM*,?,6.9%,?,-5.8%
CC(C)c1ccc(NS(=O)(=O)c2ccc3[nH]cc(C(=O)NC4CCCCC4)c(=O)c3c2)cc1,?,3.55µM*,1.8%,?,-2.7%
CCc1n[nH]c(=S)n1/N=C/c1cc(OC)cc([N+](=O)[O-])c1O,5.01µM*,-16.1%,-4.4%,-27.8%,-4.9%
CC1CCN(C(=O)CN2CCSc3ccccc32)CC1,-3.6%,-4.6%,2.7%,-11.8%,-1.1%
Oc1ccc(/C=N/N2CCOCC2)c(O)c1O,8.91µM*,10µM*,-14.4%,-27.2%,-7.5%
CCN(CC)c1ccc(NC(=S)NC(=O)c2cccs2)cc1,6.31µM*,18.5%,-8.2%,12.6µM*[quencher],-2.0%
COC(=O)CN1C(=O)S/C(=C/c2ccc(N3CCCCC3)o2)C1=O,25.1µM*,?,-7.8%,-24.1%,18.7%
CCOC(=O)CCCNC(=O)N1CCc2nc(-c3ccccc3)c3c(c2C1)CO[C@@H](C)C3,-1.1%[11.5 µM],0.3%[11.6 µM],5.1%[11.2 µM],-3.1%[11.6 µM],-4.0%[11.2 µM]
Cc1ccccc1C(=O)N1CCN(c2ccc(NC(=O)c3ccc4c(c3)OCO4)cc2)CC1,12.6µM*,7.1%,-10.8%,?,3.5%
